From PubChem BioAssay (NCI)
About 79,000 compounds went through this panel and 15% of them were active in at least one assay; those are over-represented in the sample as a whole. Active and inactive are the calls of the source. No stated cut-off is given here; in the data, active means growth inhibition above about 70%; inactive means the rest.

How the values were obtained:
[1] = NCI Yeast Anticancer Drug Screen. Data for the rad52 strain (AID 147);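 further: 0% = growth of vehicle-treated control cultures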; conditions: S. cerevisiae rad52 mutant growth inhibition, hits give high values
Summary of the method: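 DNA repair-defective yeast; compound exposure; growth scored against vehicle controls.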

[2] = NCI Yeast Anticancer Drug Screen. Data for the rad50EPP+ strain (AID 151);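 further: 0% = growth of vehicle-treated control cultures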; conditions: S. cerevisiae rad50 mutant strain, hits give high values
Summary of the method: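 rad50EPP+ yeast treated with test compounds. Readout: growth vs vehicle control.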

[3] = NCI Yeast Anticancer Drug Screen. Data for the mgt1 strain (AID 153); conditions: S. cerevisiae mgt1 mutant growth inhibition, hits give high values
Summary of the method: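 Growth inhibition relative to vehicle controls was scored for the mgt1 yeast strain after compound exposure.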

[4] = NCI Yeast Anticancer Drug Screen. Data for the rad50 strain (AID 155);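 further: 0% = growth of vehicle-only cultures of the same strain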; conditions: S. cerevisiae rad50 strain growth inhibition, hits give high values
Summary of the method: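 Cells are treated with compound, grown, and their growth is then scored against vehicle-only cultures of the same repair-deficient yeast strain.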

[5] = NCI Yeast Anticancer Drug Screen. Data for the mec2-1 strain (AID 157); conditions: S. cerevisiae mec2-1 strain, hits give high values
Summary of the method: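 Growth inhibition is read against vehicle-treated controls after compound exposure of the mec2-1 yeast strain, which is defective in DNA damage repair or cell cycle control.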

[6] = NCI Yeast Anticancer Drug Screen. Data for the rad14 strain (AID 159);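 further: 0% = growth of vehicle-treated control cultures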; conditions: S. cerevisiae rad14 strain growth inhibition, hits give high values
Summary of the method: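 Readout: yeast growth inhibition, referenced to vehicle-only cultures. Strain bears a defined alteration in DNA damage repair.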

[7] = NCI Yeast Anticancer Drug Screen. Data for the sgs1 mgt1 strain (AID 161);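 further: 0% = growth of cultures given vehicle only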; conditions: S. cerevisiae sgs1 mgt1 strain, hits give high values
Summary of the method: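 Growth of a repair-deficient yeast mutant was monitored after compound treatment and expressed as inhibition relative to vehicle-treated cultures.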

[8] = NCI Yeast Anticancer Drug Screen. Data for the CLN2oe strain (AID 163);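 further: 0% = growth of vehicle-only control cultures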; conditions: S. cerevisiae CLN2oe strain, hits give high values
Summary of the method: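 Compound-treated yeast; growth vs vehicle ctrl = % inhibition. Genetically altered strain (cell-cycle control).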

[9] = NCI Yeast Anticancer Drug Screen. Data for the cln2 rad14 strain (AID 165);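 further: 0% = growth equal to vehicle treated cultures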; conditions: S. cerevisiae cln2 rad14 strain, hits give high values
Summary of the method: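 Growth inhibition, relative to vehicle-treated controls, is the read-out. The test organism is a yeast strain with defined genetic alterations, cln2 rad14.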

[10] = NCI Yeast Anticancer Drug Screen. Data for the bub3 strain (AID 167); conditions: S. cerevisiae bub3 mutant strain, hits give high values
Summary of the method: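 Part of a panel of yeast mutants defective in DNA damage repair or cell cycle regulation. Each strain is grown with compound, and inhibition is calculated relative to solvent-treated cultures.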

[11] = NCI Yeast Anticancer Drug Screen. Data for the wt2 strain (AID 169);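 further: 0% = growth of vehicle-treated yeast cultures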; conditions: S. cerevisiae wt2 strain growth inhibition, hits give high values
Summary of the method: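 Compound exposure of yeast; growth compared with vehicle controls; inhibition reported.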

[12] = NCI Yeast Anticancer Drug Screen. Data for the mlh1 strain (AID 171);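 further: 0% = growth of vehicle-treated control cultures of the same strain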; conditions: S. cerevisiae mlh1 strain growth inhibition, hits give high values
Summary of the method: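 Compounds are applied to a genetically altered yeast strain, and its growth is compared with that of vehicle-treated cultures to give percent inhibition.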

[13] = NCI Yeast Anticancer Drug Screen. Data for the sgs1 strain (AID 173);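 further: 0% = growth of vehicle-only control cultures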; conditions: S. cerevisiae sgs1 mutant, hits give high values
Summary of the method: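 Compounds applied to genetically altered yeast; growth compared with vehicle-treated cultures to give % inhibition.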

[14] = NCI Yeast Anticancer Drug Screen. Data for the mlh1 rad18 strain (AID 175); conditions: S. cerevisiae mlh1 rad18 strain growth inhibition, hits give high values
Summary of the method: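 Cells of a genetically altered yeast strain, deficient in DNA damage repair, were treated with compound. Their growth was then compared with that of vehicle-treated cultures to give inhibition.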

[15] = NCI Yeast Anticancer Drug Screen. Data for the rad18 strain (AID 177); conditions: S. cerevisiae rad18 mutant growth inhibition, hits give high values
Summary of the method: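 Compounds are applied to a repair-deficient yeast strain, and growth is compared with that of vehicle-treated cultures to give percent inhibition.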

[16] = NCI Yeast Anticancer Drug Screen. Data for the wt1 strain (AID 149);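 further: 0% = growth of vehicle-treated wt1 cultures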; conditions: S. cerevisiae wt1 strain (SPY 50644) growth inhibition, hits give high values
Summary of the method: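 The wt1 strain was treated with compounds, and growth was compared with vehicle-treated cultures to give inhibition.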

[17] = at 5.0 µM (retest, dose inferred, filed as 0.5)
[18] = at 50.0 µM (retest, dose inferred, filed as 5.0)

Measured: growth inhibition

O=C1c2ccc3ccccc3c2CCC1N1CCCCC1 (stereo not drawn)
inactive: [1]; at 1.2 µM 4% | [1]; at 3.7 µM 16% | [1]; at 11.0 µM 41% | [2]; at 1.2 µM 32% | [2]; at 3.7 µM 53% | [3]; at 1.2 µM 3% | [3]; at 3.7 µM 10% | [3]; at 11.0 µM 21% | [4]; at 1.2 µM 2% | [4]; at 3.7 µM 8% | [4]; [17] 9% | [4]; at 11.0 µM 16% | [5]; at 1.2 µM 0% | [5]; at 3.7 µM 11% | [5]; [17] 10% | [5]; at 11.0 µM 17% | [5]; at 33.0 µM 62% | [6]; at 1.2 µM 14% | [6]; at 3.7 µM 33% | [6]; at 11.0 µM 50% | [7]; [17] 19% | [8]; at 1.2 µM 5% | [8]; at 3.7 µM 5% | [8]; at 11.0 µM 22% | [8]; at 33.0 µM 61% | [9]; [17] 7% | [10]; at 1.2 µM -7% | [10]; at 3.7 µM -6% | [10]; [17] 10% | [10]; at 11.0 µM 8% | [11]; at 1.2 µM 5% | [11]; at 3.7 µM 14% | [11]; at 11.0 µM 33% | [12]; at 1.2 µM -1% | [12]; at 3.7 µM 7% | [12]; at 11.0 µM 22% | [13]; at 1.2 µM 4% | [13]; at 3.7 µM 12% | [13]; at 11.0 µM 41% | [14]; [17] 31% | [15]; at 1.2 µM 6% | [15]; at 3.7 µM 13% | [15]; at 11.0 µM 26% | [15]; at 33.0 µM 65%
active: [1]; at 33.0 µM 81% | [1]; at 100.0 µM 98% | [2]; at 11.0 µM 77% | [2]; at 33.0 µM 85% | [2]; at 100.0 µM 98% | [3]; at 33.0 µM 76% | [3]; at 100.0 µM 98% | [4]; at 33.0 µM 73% | [4]; [18] 97% | [4]; at 50.0 µM 98.9% | [4]; at 100.0 µM 98% | [5]; [18] 99% | [5]; at 50.0 µM 98.8% | [5]; at 100.0 µM 95% | [6]; at 33.0 µM 97% | [6]; at 100.0 µM 98% | [7]; [18] 98% | [7]; at 50.0 µM 99.2% | [8]; at 100.0 µM 98% | [9]; [18] 97% | [9]; at 50.0 µM 78.3% | [10]; at 33.0 µM 76% | [10]; [18] 99% | [10]; at 50.0 µM 99.3% | [10]; at 100.0 µM 97% | [11]; at 33.0 µM 79% | [11]; at 100.0 µM 97% | [12]; at 33.0 µM 81% | [12]; at 100.0 µM 98% | [13]; at 33.0 µM 92% | [13]; at 100.0 µM 98% | [14]; [18] 99% | [14]; at 50.0 µM 97% | [15]; at 100.0 µM 97%

CCCCN(CCCC)CC(C(C)=O)C(c1ccccc1)c1c(O)c2ccccc2oc1=O (stereo not drawn)
inactive: [1]; at 1.2 µM 2% | [1]; at 3.7 µM 3% | [1]; at 11.0 µM 2% | [1]; at 33.0 µM 3% | [1]; at 100.0 µM 2% | [16]; at 1.2 µM 0% | [16]; at 3.7 µM -1% | [16]; at 11.0 µM -1% | [16]; at 33.0 µM -3% | [16]; at 100.0 µM -4% | [3]; at 1.2 µM 1% | [3]; at 3.7 µM 2% | [3]; at 11.0 µM 3% | [3]; at 33.0 µM 0% | [3]; at 100.0 µM -1% | [4]; at 1.2 µM 2% | [4]; at 3.7 µM 2% | [4]; [17] 22% | [4]; at 11.0 µM 4% | [4]; at 33.0 µM 3% | [4]; [18] 22% | [4]; at 100.0 µM 1% | [6]; at 1.2 µM 5% | [6]; at 3.7 µM 3% | [6]; at 11.0 µM 2% | [6]; at 33.0 µM -2% | [6]; at 100.0 µM -24% | [7]; [17] 10% | [7]; [18] 10% | [8]; at 1.2 µM 1% | [8]; at 3.7 µM 6% | [8]; at 11.0 µM 5% | [8]; at 33.0 µM -2% | [8]; at 100.0 µM -3% | [9]; [17] 51% | [9]; [18] 51% | [10]; at 1.2 µM 4% | [10]; at 3.7 µM 2% | [10]; [17] 4% | [10]; at 11.0 µM 15% | [10]; at 33.0 µM 22% | [10]; [18] 4% | [10]; at 100.0 µM 6% | [11]; at 1.2 µM 0% | [11]; at 3.7 µM -1% | [11]; at 11.0 µM 0% | [11]; at 33.0 µM -1% | [11]; at 100.0 µM 4% | [12]; at 1.2 µM 0% | [12]; at 3.7 µM -2% | [12]; at 11.0 µM -2% | [12]; at 33.0 µM 1% | [12]; at 100.0 µM -28% | [13]; at 1.2 µM -4% | [13]; at 3.7 µM -6% | [13]; at 11.0 µM -7% | [13]; at 33.0 µM -4% | [13]; at 100.0 µM 9% | [14]; [17] 22% | [14]; [18] 22% | [15]; at 1.2 µM -3% | [15]; at 3.7 µM -9% | [15]; at 11.0 µM -10% | [15]; at 33.0 µM -12% | [15]; at 100.0 µM -8%
active: [4]; at 50.0 µM 71.3% | [7]; at 50.0 µM 84.2% | [9]; at 50.0 µM 81.5% | [10]; at 50.0 µM 74.5% | [14]; at 50.0 µM 76.8%
